Records with an inconclusive call do not appear. Active and inactive are the calls of the source. Unless noted, calls follow the shape of the dose curve; as a rule, active = well fitted curve in the direction sought with a large enough effect in the repeat runs; inconclusive = weak or mixed curves; inactive = no such curve, though single readings can be large; an effect the other way counts as inactive or inconclusive.
What was measured:
[1] = qHTS assay to identify small molecule antagonists of the estrogen related receptor (ERR) signaling pathway from Tox21 library - cell viability counter screen (AID 1224834); also: nearly all actives have a fitted effect of over 30% in size
How it was run: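 ERR cells, 2,000/well; 6 h settle at 37 C/5% CO2; pin-tool compound transfer in DMSO; 17.5 h at 37 C; CellTiter-Fluor, 30 min; fluorescence intensity.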

[2] = target: Luciferin 4-monooxygenase (Photinus pyralis) (UniProt P08659); test: qHTS assay to identify small molecule inhibitors of firefly luciferase (AID 1224835); also: series mostly up to about 120 µM; nearly all actives have a fitted effect of over 25% in size
How it was run: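 Quantitative HTS format; KM concentrations of both substrates. Purified P. pyralis FLuc activity quantified from luminescence images.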

[3] = qHTS assay to identify small molecule agonists of the constitutive androstane receptor (CAR) signaling pathway - cell viability counter screen (AID 1224836); also: series mostly up to about 92 µM; nearly all actives have a fitted effect of over 45% in size
How it was run: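 Cell viability multiplexed with the CAR agonist screen: CellTiter-Fluor fluorescence after 23 hr at 37 C. HepG2-CYP2B6-hCAR cells got compounds at 15 concentrations with PK11195 at 0.75 uM final.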

[4] = qHTS assay to identify small molecule antagonists of the constitutive androstane receptor (CAR) signaling pathway - cell viability counter screen (AID 1224837); also: series mostly up to about 92 µM; nearly all actives have a fitted effect of over 45% in size
How it was run: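 Viability was measured with CellTiter-Fluor in a HepG2 line carrying stably transfected hCAR and a CYP2B6-2.2kb construct. Cells were exposed for 23 hr at 37 C to 15 compound concentrations with 50 nM CITCO as agonist.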

[5] = target: Nuclear receptor subfamily 1 group I member 3 (Homo sapiens) (UniProt Q14994); test: qHTS assay to identify small molecule antagonists of the constitutive androstane receptor (CAR) signaling pathway (AID 1224838);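 also: HepG2 cells stably expressing hCAR with CYP2B6 luciferase reporter stimulated by CITCO; nearly all actives have a fitted effect of over 40% in size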
How it was run: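 Antagonist mode used CITCO at a final 50 nM to activate CAR in human hepatoma HepG2 cells carrying stable hCAR and a 2.2 kb CYP2B6 promoter-luciferase construct. Compounds were tested at 15 concentrations over 24 h, with luminescence as the end point.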

[6] = target: Nuclear receptor subfamily 1 group I member 3 (Homo sapiens) (UniProt Q14994); test: qHTS assay to identify small molecule agonists of the constitutive androstane receptor (CAR) signaling pathway (AID 1224839); also: series mostly up to about 92 µM; nearly all actives have a fitted effect of over 15% in size
How it was run: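 Luminescent ONE-Glo read-out after 24 hr, 37 C exposure of double-stable HepG2-CYP2B6-hCAR reporter cells to a 15-point compound series, in the presence of 0.75 uM PK11195 (final).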

[7] = qHTS assay to identify small molecule antagonists of the estrogen related receptor signaling pathway with the pleiotropic PPARgamma coactivator (PGC) from Tox21 10K library - cell viability counter screen (AID 1224840; active = well fitted cell-killing curve with a large enough effect in the repeat runs, not every such curve was filed as active; also: nearly all actives have a fitted effect of over 40% in size)
How it was run: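 Multiplexed viability counter screen in the PGC/ERR cell line: cells treated with DMSO-dissolved compounds for 17.5 hours at 37 C, then viability measured as CellTiter-Fluor fluorescence.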

[8] = target: Thyrotropin receptor (Homo sapiens) (UniProt P16473); test: qHTS assay to identify small molecule agonists of the thyroid stimulating hormone receptor (TSHR) signaling pathway (AID 1224843; calls by dose curve; also: nearly all actives have a fitted effect of over 45% in size)
How it was run: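 Using 15 concentrations per compound in triplicate, cAMP production was monitored in TSHR-HEK293 cells after 30 min compound incubation at RT; HTRF reagents followed, with fluorescence intensity recorded after 1 h.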

[9] = qHTS assay to identify small molecule antagonists of the estrogen related receptor signaling pathway with the pleiotropic PPARgamma coactivator (PGC) from Tox21 10K library (AID 1224841; call rule not given here; also: series mostly up to about 92 µM; actives are mostly falling curves and most rising ones were filed inactive; nearly all actives have a fitted effect of over 50% in size)
How it was run: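 Steps: plate 2,000 PGC/ERR cells per well; incubate 6 h at 37 C with 5% CO2; transfer compounds from DMSO stocks by pin tool; incubate 18 h at 37 C; add One-Glo; measure luminescence 30 min later.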

[10] = qHTS assay to identify small molecule agonists of the estrogen related receptor signaling pathway with the pleiotropic PPARgamma coactivator (PGC) from Tox21 10K library (AID 1224842); also: nearly all actives have a fitted effect of over 15% in size
How it was run: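 PGC/ERR reporter cells (NTP line) were seeded 2,000 per well, rested 6 h at 37 C/5% CO2, then pin-dosed with compounds in DMSO for 18 h at 37 C; luciferase read by One-Glo luminescence after 30 min at room temperature.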
% is scaled to controls: 0 for no effect and ±100 for the full control effect.

Sequence of Luciferin 4-monooxygenase (Photinus pyralis) (P08659 whole entry, looked up): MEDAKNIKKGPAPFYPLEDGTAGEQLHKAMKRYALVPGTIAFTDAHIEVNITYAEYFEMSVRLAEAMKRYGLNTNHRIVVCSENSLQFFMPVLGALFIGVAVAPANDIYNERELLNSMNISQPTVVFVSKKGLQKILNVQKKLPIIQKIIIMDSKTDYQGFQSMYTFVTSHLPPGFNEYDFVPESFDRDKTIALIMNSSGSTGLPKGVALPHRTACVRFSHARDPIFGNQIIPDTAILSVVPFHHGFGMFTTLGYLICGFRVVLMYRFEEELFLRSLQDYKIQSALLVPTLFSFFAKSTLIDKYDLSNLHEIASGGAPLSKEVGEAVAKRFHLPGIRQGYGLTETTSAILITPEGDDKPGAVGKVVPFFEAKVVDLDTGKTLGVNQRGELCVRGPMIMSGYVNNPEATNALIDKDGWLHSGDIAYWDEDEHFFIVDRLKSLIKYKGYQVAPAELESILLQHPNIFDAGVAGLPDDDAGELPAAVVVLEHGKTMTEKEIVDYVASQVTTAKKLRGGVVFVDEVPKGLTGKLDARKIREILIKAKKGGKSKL
Sequence of Thyrotropin receptor (Homo sapiens) (P16473 whole entry, looked up): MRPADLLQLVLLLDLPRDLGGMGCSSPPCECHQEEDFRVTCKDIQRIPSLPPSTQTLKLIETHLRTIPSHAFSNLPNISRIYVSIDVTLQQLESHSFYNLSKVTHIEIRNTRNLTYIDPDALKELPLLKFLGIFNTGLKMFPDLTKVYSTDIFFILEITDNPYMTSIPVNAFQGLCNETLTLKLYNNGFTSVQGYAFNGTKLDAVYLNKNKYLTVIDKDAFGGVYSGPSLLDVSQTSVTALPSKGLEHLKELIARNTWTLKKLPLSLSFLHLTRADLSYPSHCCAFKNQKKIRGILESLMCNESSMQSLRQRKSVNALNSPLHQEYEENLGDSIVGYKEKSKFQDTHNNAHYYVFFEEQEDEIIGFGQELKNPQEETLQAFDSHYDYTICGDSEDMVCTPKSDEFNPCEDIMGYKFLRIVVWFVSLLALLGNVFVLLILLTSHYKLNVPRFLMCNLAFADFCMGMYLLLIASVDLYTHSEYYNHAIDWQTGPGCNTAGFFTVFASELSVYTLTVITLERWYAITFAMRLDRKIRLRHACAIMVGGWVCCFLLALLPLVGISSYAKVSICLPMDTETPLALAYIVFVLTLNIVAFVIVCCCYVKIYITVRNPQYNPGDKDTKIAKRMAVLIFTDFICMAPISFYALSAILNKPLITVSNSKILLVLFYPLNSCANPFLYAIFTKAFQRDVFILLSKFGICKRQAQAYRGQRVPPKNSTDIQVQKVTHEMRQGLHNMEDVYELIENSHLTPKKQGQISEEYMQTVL
Sequence of Nuclear receptor subfamily 1 group I member 3 (Homo sapiens) (Q14994 whole entry, looked up): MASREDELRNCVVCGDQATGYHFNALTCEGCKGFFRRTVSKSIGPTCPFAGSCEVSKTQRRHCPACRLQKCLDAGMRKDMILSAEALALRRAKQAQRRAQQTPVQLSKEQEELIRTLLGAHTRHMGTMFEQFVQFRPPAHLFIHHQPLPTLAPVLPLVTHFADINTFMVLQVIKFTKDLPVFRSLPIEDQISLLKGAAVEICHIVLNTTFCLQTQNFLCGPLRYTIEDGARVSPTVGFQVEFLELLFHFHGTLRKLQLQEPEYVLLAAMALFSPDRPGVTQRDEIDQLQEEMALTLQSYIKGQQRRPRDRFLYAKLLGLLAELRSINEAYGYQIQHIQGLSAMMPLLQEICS

Cc1ccc(NC(=O)N(C)C)cc1NC(=O)N(C)C
inactive: Potency [1] | Potency [2] | Potency [3] | Potency [4] | Potency [5] | Potency [6] | Potency [7] | Potency [8]

CNC1CCCN(c2c(F)cc3c(=O)c(C(=O)O)cn(C4CC4)c3c2OC)C1 (stereo not given)
inactive: Potency [1] | Potency [2] | Potency [3] | Potency [4] | Potency [5] | Potency [6] | Potency [7] | Potency [8]

CC(O)Cn1cnc2c1c(=O)n(C)c(=O)n2C (stereo not given)
inactive: Potency [1] | Potency [2] | Potency [3] | Potency [4] | Potency [5] | Potency [7] | Potency [9] | Potency [10]

N[C@@H](Cc1cc(I)c(O)c(I)c1)C(=O)O
inactive: Potency [1] | Potency [2] | Potency [3] | Potency [4] | Potency [5] | Potency [7] | Potency [9] | Potency [10] | Potency [8]

CCCCCCCCCCCCCOC(=O)CCSCCC(=O)OCCCCCCCCCCCCC
inactive: viability change, negative = cytotoxic [1] -0.449% [at 19 µM] | activity change, negative = inhibition [2] -2.08% [at 23.6 µM] | viability change, negative = cytotoxic [3] -3.39% [at 19 µM] | activity change, negative = cytotoxicity [4] -3.13% [at 19 µM] | activity, negative = inhibition [5] 5.4% [at 19 µM] | activation [6] -0.548% [at 19 µM] | viability change, negative = cytotoxic [7] 0.0068% [at 19 µM] | activation [8] -1.63% [at 19 µM]

CCOC(=O)Oc1ccc(CCNC(=O)[C@H](CCSC)NC(C)=O)cc1OC(=O)OCC
inactive: Potency [1] | Potency [2] | Potency [3] | Potency [4] | Potency [5] | Potency [6] | Potency [7] | Potency [8]

CCCCCc1ccco1
inactive: Potency [1] | Potency [2] | Potency [3] | Potency [4] | Potency [5] | Potency [6] | Potency [7] | Potency [8]

CCCCCCCCCCCCCCCCCC(=O)OCC(CC)CCCC (stereo not given)
inactive: Potency [1] | Potency [2] | Potency [3] | Potency [4] | Potency [5] | Potency [6] | Potency [7] | Potency [8]

C=CCOC(=O)COCCC(C)C
inactive: Potency [1] | Potency [2] | Potency [3] | Potency [4] | Potency [5] | Potency [6] | Potency [7] | Potency [8]

CSCC[C@H](NC(=O)[C@H](Cc1c[nH]c2ccccc12)NC(=O)CCNC(=O)OC(C)(C)C)C(=O)N[C@@H](CC(=O)O)C(=O)N[C@@H](Cc1ccccc1)C(N)=O
inactive: Potency [1] | Potency [2] | Potency [3] | Potency [4] | Potency [5] | Potency [6] | Potency [7] | Potency [8]

CC(C)Cc1ccc(CC(=O)O)cc1
inactive: Potency [1] | Potency [2] | Potency [3] | Potency [4] | Potency [5] | Potency [7] | Potency [9] | Potency [10]

O=C(O)/C=C/c1ccc(O)c(O)c1
inactive: Potency [1] | Potency [2] | Potency [3] | Potency [4] | Potency [5] | Potency [6] | Potency [7] | Potency [8]

O=c1[nH][nH]c(=O)c2cc([N+](=O)[O-])ccc12
inactive: Potency [1] | Potency [2] | Potency [3] | Potency [4] | Potency [5] | Potency [6] | Potency [7] | Potency [8]

Reference: PubChem BioAssay (Tox21)
